Only some compounds are listed: those with a hit (about 7.8% of all), similar ones and a draw of the others.
VACV Venus inh – inhibitors of vaccinia virus (Venus reporter); Potency, µM (series often up to 36.5 µM), hits mostly inhibitors; Vaccinia virus Venus reporter expression, fluorescence; actives 0.46% (n = 330,000); calls by dose curve; tested in A549 cells; note: nearly all actives have a fitted effect of over 30% in size
HCV inhibitor – HCV inhibition | Huh7.5.1 HCVcc-Cre infection, luciferase reporter, 44 h | actives 3.4% (n = 340,000) | Potency, µM (highest dose often 41.8 µM), hits mostly inhibitors | AID 651820; active = well fitted inhibition curve with a large enough effect; inconclusive = small, poorly fitted or top-dose-only effect, or another doubt; inactive = no such curve, though single readings can be large or run the other way
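Infectious HCVcc-Cre (~0.5 moi) was added to cells just after compound, with cells seeded 4 h earlier at 1,000 per well. Luciferase activity after 44 h culture reported infection; substrate was incubated 15 min at room temperature before reading.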
VACV mCherry inh – inhibitors of vaccinia virus infection (mCherry reporter signal) | Vaccinia virus mCherry reporter infection, fluorescence | Potency, µM (top dose mostly 36.5 µM), actives largely listed as inhibitors | actives 0.63% (n = 310,000); calls by dose curve; tested in A549 cells; note: nearly all actives have a fitted effect of over 35% in size
HCMV inh – blocks human cytomegalovirus replication | HFF cells, HCMV-luciferase reporter, 72 h; active compounds read low | actives 4.5% (n = 410,000) | activity change, negative = inhibition, % at 57.5 µM; in the data active = activity change below about -60%; inconclusive = no clear call, values can overlap the other calls; inactive = above about -39%
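Luciferase read-out from HCMV-luciferase-infected HFFs (MOI 1 PFU/cell) 72 h post infection at 37C; compounds added after 16 h cell attachment; activity normalized between buffer-only basal and Salinomycin (10uM) inhibitor controls.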
Lassa entry inh – Lassa virus entry inhibition; Lassa virus pseudotype entry inhibition, cell reporter; Potency, µM (doses to about 37.9 µM), usual class: inhibitors; actives 1.2% (n = 300,000); AID 540256; calls by dose curve; tested in HEK293 cells; note: nearly all actives have a fitted effect of over 50% in size
Marburg entry inh – blocks Marburg virus binding to or entry into cells; Marburg virus pseudotyped entry inhibition, cell reporter; Potency, µM (highest dose often 37.8 µM), actives largely listed as inhibitors; actives 1.8% (n = 300,000); calls by dose curve; tested in HEK293 cells
Hits are given with their value; i = inactive; ? = inconclusive; nt = no result shown; ! = not confirmed by another sample; [ ] = dose if it differs, or a comment.

SMILES	VACV Venus inh	HCV inhibitor	VACV mCherry inh	HCMV inh	Lassa entry inh	Marburg entry inh
CCOc1cc(/C=N/n2cnnc2)ccc1OCC(=O)Nc1ccccc1OC	i	i	nt	i	i	i
CC1CCN(CCCCOc2ccc(Br)cc2)CC1	i	11.2µM	i	?	i	?
COc1cc(C2c3c(oc4ccc(F)cc4c3=O)C(=O)N2Cc2ccc3c(c2)OCO3)ccc1O (centres undefined)	i	nt	i	i	i	i
COc1ccccc1NC(=O)Nc1nc(-c2cccnc2)nc2ccccc12	nt	nt	nt	nt	nt	7.08µM
Cc1ccc(Cl)cc1N(CC(=O)Nc1cccc(N(C)S(C)(=O)=O)c1)S(C)(=O)=O	i	i	i	i	i	i
Cc1ccc(NCC(=O)N/N=C/c2cccc(Oc3ccccc3)c2)cc1	?	?	?	?	2.3µM	i
Cn1c(CCN2CCOCC2)nc2cc(NC(=O)COc3ccc([N+](=O)[O-])cc3)ccc21	nt	i	nt	i	nt	nt
O=C(CCN1C(=O)/C(=C/c2cccs2)SC1=S)N1CCCCC1	?	i	?	i	?	?
CCN(C(=O)CN1C(=O)NC2(CCc3ccccc32)C1=O)C1CCCCC1 (centres undefined)	i	i	i	-100	i	i
CCN(CC)CCn1c2c(c(SCC(=O)Nc3ccc(C)c(F)c3)nc1=O)CCC2	i	i[8.37 µM]	i	-99	i	i
O=S(=O)(c1cccc2c(Cl)cccc12)N1CCCNCC1	i	nt	i	nt	i	8.9µM!
Cc1cc(C)cc(NC(=O)Nc2cc(-c3ccccc3)nn2C)c1	i	i	i	-69	i	i
Cc1nc(SCC(=O)NC(C)(C#N)C2CC2)c2c(-c3cccs3)csc2n1 (centres undefined)	i	10µM	i	i	?	?
CCc1ccccc1NC(=O)c1nnn(CC(=O)Nc2c(C)cc(C)cc2C)c1N	i	nt	i	i	i	i
CCCCS(=O)(=O)CC(COc1ccccc1)OC(=O)c1ccccc1 (centres undefined)	7.9µM	i	nt	i	i	i
CCn1cc(C(=O)OCC(=O)Nc2cc(Cl)ccc2OC)c(=O)c2ccc(C)nc21	i	nt	i	i	?	i
CN(C)CCOc1ccc(-c2c(-c3ccccc3)sc3ccccc23)cc1	13µM	?	?	i	nt	nt
CN1CCN(CCCNC(=O)c2ccc(Cn3c(=S)[nH]c4ccc(Br)cc4c3=O)cc2)CC1	i	7.94µM	i	i	i	?
COC(=O)c1ccccc1NC(=O)CN1CCc2ccccc2C1	i	i	i	i	i	i
COC(=O)[C@@]1(Cc2ccc(OC)cc2)[C@H]2c3cc(C(=O)N4CCCC4)n(CCn4cc([N+](=O)[O-])nc4C)c3C[C@H]2CN1C(=O)c1ccccc1	i	i[8.37 µM]	i	-73.6	i	i
Cc1cccnc1NCc1ccc(O)c2ncccc12	?	10µM	14µM	?	?	?
CCOc1cc2[nH]c(=O)n(CCC(=O)N3CCN(c4ccccc4OC)CC3)c(=O)c2cc1OCC	nt	i	nt	i	i	i
COc1ccccc1NC(=O)Cn1nc(-c2ccncc2)nc1SCC(=O)NC1CCCC1	i	?	i	-76	i	?
Cc1cc(C)c(NC(=O)CNC(=O)c2cc(C3CC3)nc3c2cnn3C(C)C)c(C)c1	?	nt	i	i	nt	nt
CN(C)S(=O)(=O)c1cccc(C(=O)Nc2ccc(N3CCOCC3)cc2)c1	i	?	i	-79	i	i
SMILES	VACV Venus inh	HCV inhibitor	VACV mCherry inh	HCMV inh	Lassa entry inh	Marburg entry inh
CCc1ccccc1NC(=O)Cn1nnc(C(=O)NCc2ccccc2Cl)c1N	i	nt	i	i	i	nt
O=C1CC(c2nc3ccccc3n2Cc2c(F)cccc2Cl)CN1c1cccc(C(F)(F)F)c1 (centres undefined)	i	nt	i	i	?	i
C=CCO[C@@H]1C=C[C@@H](c2ccccc2)O[C@@H]1COC	nt	nt	nt	nt	nt	i
Cc1cc(NC(=O)NC(=O)c2ccc(F)cc2F)n[nH]1	i	i	nt	i	16µM	?
Brc1cnc(N2CCCC2)nc1N1CCOCC1	nt	22µM	nt	i	i	i
CCOc1cc(/C=C/C(=O)c2ccc(C)cc2)ccc1OCC(=O)N(C)C	?	?	?	-97.3	?	?
Cc1ccc(-n2c3nc(=O)[nH]c(=O)c-3cc3cc([N+](=O)[O-])ccc32)cc1C	i	35µM	i	-99	?	?
C/C(CCC(=O)OC[C@H]1O[C@H](C#Cc2ccccc2)C=C[C@@H]1Oc1ccc(C)cc1)=N\OC[C@@H](O)COCc1ccco1	nt	nt	nt	nt	nt	i
CCc1ccc(NC(=O)c2cc3c(C)nc4ccccc4c3o2)cc1	i	?	i	i	?	?
O=C(NCCN1CCOCC1)c1cc2n(n1)[C@@H](C(F)(F)F)C[C@H](c1ccc(F)cc1)N2	nt	nt	nt	nt	nt	i
Cc1cc(=O)n(Cc2ccccc2Cl)c2c1c(C)nn2-c1ccccc1	i	nt	i	i	i	nt
CCOC(=O)/C(=N\Nc1ncnc2ccccc12)c1ccc(C)cc1	i	i	i	i	1.1µM	?
CC(=O)N1CCN(CC(=O)Nc2cc([N+](=O)[O-])ccc2Cl)CC1	i	i	i	i	nt	i
Cc1cc2c(c(-c3cnccn3)c1)OC(CNC(=O)c1cc(C(C)C)[nH]n1)C2 (centres undefined)	i	nt	i	nt	nt	nt
CCOc1cc(/C=N/O)cc(Br)c1OCC(=O)NCc1ccccc1	i	?	i	i	i	i
CCc1cc(C(=O)Nc2c(C)nn(Cc3ccccc3Cl)c2C)no1	i	nt	i	i	?	?
COc1ccc(NC(=O)CSc2nc3nc(C)c(Cc4ccccc4)c(C)n3n2)cc1OC	i	nt	i	-66	i	nt
Cc1ccccc1S(=O)(=O)N[C@H]1CC[C@@]23CCCN2C(=O)CCC[C@H]3[C@H]1Cc1ccccc1	nt	nt	nt	i	nt	nt
COc1ccc(C2c3c(ncn(Cc4ccco4)c3=N)Oc3ccc4ccccc4c32)cc1 (centres undefined)	i	?	i	i	?	?
COc1ccc(Cl)cc1NC1=NCC(C)S1 (centres undefined)	nt	11.2µM	nt	i	i	i
Cc1cc2c(cc1NS(=O)(=O)c1ccc(NC(=O)CC(C)C)cc1)n(C)c(=O)c(=O)n2C	i	nt	i	i	i	nt
Cc1c2cnn(CC(=O)NCCc3ccccc3)c(=O)c2c(C)n1Cc1ccccc1Cl	i	nt	i	i	i	?
CCCn1c(=N)n(CC(=O)c2ccc(Cl)cc2)c2ccccc21	i	13µM	?	-83	?	?
COc1ccc(S(=O)(=O)N2CCN(CCc3ccccc3)CC2)cc1	i	?	i	i	i	i
Cc1ccc2nc(SCC(=O)N3CCOCC3)[nH]c2c1	i	i	i	i	i	?
Cc1cc(OCC(=O)Nc2ccncc2)ccc1Br	?	i	nt	-90	i	i
CCOC(=O)N[C@@]1(C(F)(F)F)C(=O)NC(C)=C1C#N	nt	nt	nt	nt	nt	i

Screens deposited in PubChem BioAssay by National Center for Advancing Translational Sciences (NCATS).
